Source: PubChem BioAssay
Sfp PPTase inh: inhibitors of Bacillus subtilis Sfp phosphopantetheinyl transferase; Biochemical Sfp PPTase activity, qHTS; Potency, µM, for inactives: largest response in the series, negative = inhibition, most hits filed as inhibitors; 310,000 compounds, 3.5% hits;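 also: the enzyme is Sfp with the accession as filed and its product quenches rhodamine fluorescence; 0% = enzyme reaction without inhibitor and -100% = no enzyme wells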
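With Hepes-Na pH 7.6 buffer containing 10 mM MgCl2, Sfp (15 nM) modified BHQ-2-YbbR (12.5 uM) using rhodamine-CoA (5 uM). Two reads 30 minutes apart at 525/598 nm yielded each well's rate.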
Epigenetic derep: epigenetic control regulation, reporter derepression | Potency, µM (titrated, usually from 53.9 µM), without a hit: at the highest dose GFP activation, most hits filed as activators | AID 1865 | murine LDR cells, GFP reporter derepression, 30 h | 280,000 compounds, 0.2% hits; also: % of control where 0% means no effect; nearly all actives have a fitted effect of over 60% in size
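Readout is the number of GFP-expressing murine LDR cells, counted by cytometry following washing. Cells were treated with compound for 30 h at 37 C; the stably integrated CMV-GFP locus is normally silent.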
RORgamma inh: ROR gamma (mouse) transcription inhibition; Drosophila S2 Gal4-RORgamma UAS-luciferase reporter, 20 h; P51450; 310,000 compounds, 5.4% hits; AID 2551; Potency, µM (top dose mostly 53.6 µM), for inactives: top-dose activity change, negative = inhibition, most hits filed as inhibitors; also: % is scaled to controls: 0 for no effect and ±100 for the full control effect; nearly all actives have a fitted effect of over 60% in size
Target sequence (P51450 whole entry, looked up, the tested form may be a part): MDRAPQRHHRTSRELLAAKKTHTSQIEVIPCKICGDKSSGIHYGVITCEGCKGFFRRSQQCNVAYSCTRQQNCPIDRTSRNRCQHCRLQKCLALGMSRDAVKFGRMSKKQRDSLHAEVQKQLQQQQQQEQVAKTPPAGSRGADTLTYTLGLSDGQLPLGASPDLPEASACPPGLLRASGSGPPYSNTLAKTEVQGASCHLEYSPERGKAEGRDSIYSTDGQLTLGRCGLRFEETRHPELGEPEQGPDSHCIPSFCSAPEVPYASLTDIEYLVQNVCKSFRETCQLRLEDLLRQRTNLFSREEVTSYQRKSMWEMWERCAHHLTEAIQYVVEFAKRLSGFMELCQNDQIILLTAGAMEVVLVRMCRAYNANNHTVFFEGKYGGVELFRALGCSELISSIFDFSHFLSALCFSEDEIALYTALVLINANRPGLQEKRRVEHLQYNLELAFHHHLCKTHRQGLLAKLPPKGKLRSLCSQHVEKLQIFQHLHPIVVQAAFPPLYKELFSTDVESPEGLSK
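Stably transfected Drosophila Schneider cells are the test system, with ROR gamma fused to Gal4 and luciferase under UAS control; luminescence is read after 20 hr of 700 uM copper sulfate induction at ambient temperature.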
PINK1 expr mod: PINK1 expression modulation; PINK1 immunofluorescence, high-content cytometry, 24 h; 410,000 compounds, 0.2% hits; Potency, µM (titrated, usually from 76.6 µM), for inactives: at the top dose activation (PINK1 increase), hits mostly activators; AID 624263; active = well fitted activation curve with a large enough effect; inconclusive = small, poorly fitted or top-dose-only effect; cell line not stated here; also: % of control where 0% means no effect; nearly all actives have a fitted effect of over 65% in size
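Readout is PINK1 immunofluorescence, quantified alongside mitochondrial, cell and nuclear markers by laser-scanning microplate cytometry. Cells from a stable line were exposed to compound titrations (5 concentrations) for 24 hours, with CCCP controls.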
ClpP mod: qHTS Assay for Activators of ClpP; ATP-dependent Clp protease proteolytic subunit (Bacillus subtilis (strain 168)), P80244; purified B. subtilis ClpP, FRET peptide cleavage, 20 min; Potency, µM (highest dose often 57.5 µM), without a hit: at the highest dose activity change, negative = active; 340,000 compounds, 1.9% hits; active = well fitted falling curve with a large enough effect; inconclusive = small, poorly fitted or top-dose-only effect; inactive = no such curve, though single readings can be large or run the other way; also: the source files actives as falling curves though it sought activators and does not explain the sign; nearly all actives have a fitted effect of over 65% in size
Target sequence (P80244 whole entry, looked up): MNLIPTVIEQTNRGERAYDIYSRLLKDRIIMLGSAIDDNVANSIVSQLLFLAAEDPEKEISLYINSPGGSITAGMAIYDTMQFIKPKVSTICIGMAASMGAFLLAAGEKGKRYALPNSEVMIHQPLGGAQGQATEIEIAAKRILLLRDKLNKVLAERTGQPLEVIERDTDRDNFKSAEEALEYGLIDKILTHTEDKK
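Buffer: 100 mM Tris/HCl pH8, 100 mM KCl, 0.05% low protease BSA, 2.5% glycerol, 0.01% Tween-20. ClpP 10 microg/mL final; 20 min RT; delta FRET normalized to ADEP and DMSO controls.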
Gal4-VP16 FLuc: Gal4-VP16 reporter inhibition counter-screen; AID 2546; Potency, µM (highest dose often 53.6 µM), without a hit: top-dose activity, negative = inhibition, actives largely listed as inhibitors; 310,000 compounds, 3.5% hits; Drosophila S2 Gal4-VP16 UAS-luciferase, luminescence, 20 h;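 also: Gal4-VP16 expression switched on by copper sulfate through the metallothionein promoter; % is scaled to controls: 0 for no effect and ±100 for the full control effect; nearly all actives have a fitted effect of over 50% in size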
An asterisk follows results filed as active; ? = inconclusive; . = no result shown; [ ] = remark or other dose. Most compounds without a hit are left out; they make up all but 8.1% or so of the library. Unless noted, calls follow the shape of the dose curve; as a rule, active = well fitted curve in the direction sought with a large enough effect; inconclusive = small, poorly fitted or top-dose-only effect, or another doubt; inactive = no such curve, though single readings can be large; an effect the other way counts as inactive or inconclusive. Potency is read from the fitted curve at half-maximal effect.

SMILES	Sfp PPTase inh	Epigenetic derep	RORgamma inh	PINK1 expr mod	ClpP mod	Gal4-VP16 FLuc
CN(c1ccccc1)c1ncccn1	.	.	.	0.4%	2.5%	.
COc1cccc(C(=O)NC(=S)N2c3ccccc3CC2C)c1OC (stereo not drawn)	15.9%	.	3.98µM*	2.9%	.	14.1µM*
Cc1nn(C)cc1C(=O)NNC(=S)Nc1ccccc1	11.4%	-0.3%	?	1.0%	-1.5%	-1.4%
CCc1ccccc1NC(=O)Cc1c(C(=O)O)[nH]c2ccc(Cl)cc12	.	4.2%	.	0.1%	-11.2%	.
O=C(COc1ccccc1-c1ccccc1)NCCN1C(=O)S/C(=C\c2cccnc2)C1=O	3.1%	?	-42.0%	7.9%	145.5%	20µM*
CCOC(=O)Cc1cc(=O)n(-c2nc3ccccc3s2)[nH]1	-21.5%	-0.7%	-21.1%	-0.9%	-2.1%	3.5%
c1ccc(-n2nnnc2SCc2cn3cccnc3n2)cc1	-4.2%	-3.4%	25.2%	?	25.1µM*	-7.0%[0.365 µM]
CCOC(=O)c1ccc2nc(NC(C)=O)sc2c1	9.9%	7.7%	?	-3.9%	.	4.9%
c1cncc(-c2nc(N3CCCCCC3)c3ccccc3n2)c1	?	-4.4%	11.2µM*	-0.3%	0.7%	?
CC(C)(C)c1nc2c(C#N)c(-c3ccc(Cl)cc3)ccn2n1	-16.6%	0.8%	15.6%	2.5%	28.2µM*	0.5%
CCOc1ccc(-n2c(C)nc3cc(C(=O)NCc4ccc(C)cc4)ccc32)cc1	.	-1.2%	.	0.9%	-0.6%	.
Cc1ccccc1C[C@H](C(=O)O)N1C(=O)c2ccc(C(=O)O)cc2C1=O	6.7%	.	-16.1%	.	.	-4.0%
CC(C)CN1CN(Cc2ccco2)CNC1=S	10.9%	-0.9%	2.24µM*	1.3%	0.7%	?
CCNC(=S)NNC(=O)c1csc2c1CCCC2	21.5%	0.0%	3.16µM*	-9.0%[38.3 µM]	-2.0%	-24.0%
CC1=C(C)CS(=O)N(S(=O)(=O)c2ccc(Cl)cc2)C1 (stereo not drawn)	3.55µM*	3.4%	?	-2.9%	0.2%	6.31µM*
COc1ccc(CCNC(=O)c2c(C)oc3ncn(CC(C)C)c(=O)c23)c(OC)c1	.	-1.3%	.	0.0%	-0.2%	.
COc1ccc(C(=O)NCc2nnc(SCC(=O)Nc3nc4ccccc4s3)o2)cc1OC	-13.9%	0.0%	11.2µM*	1.2%	1.7%	8.91µM*
CCc1nnc(SCc2cn3c(C)cc(C)nc3n2)n1N	-18.5%	4.8%	2.2%	0.5%	11.2µM*	-2.5%
COCCn1c(C)cc(O)c(C(c2ccccc2OC)N2CCCCC2)c1=O (stereo not drawn)	.	-2.8%	.	2.2%	-4.0%	.
CCOc1cccc(/C=N/NC(=O)c2ccc3c(c2)OCCO3)c1O	13.3%	.	0.398µM*	-0.4%	.	0.631µM*
Cc1cc(C)cc(NC(=O)c2ccc(NC(=O)C3C4CC5OC(=O)C3C5C4)cc2)c1 (stereo not drawn)	21.2%	1.1%	7.7%	3.8%	31.6µM*	7.7%
Cc1cc(=O)oc2cc(OCC(=O)NCCCN3CCOCC3)ccc12	9.5%	-1.7%	-6.3%	-1.8%	28.2µM*	-5.6%
COc1ccc(N2CC(NC(=O)c3cc4ccccc4o3)CC2=O)cc1 (stereo not drawn)	.	-0.5%	.	0.4%	1.3%	.
Cc1cc(C)cc(NC(=S)N=Nc2c(O)n(C)c3ccc(S(=O)(=O)N4CCOCC4)cc23)c1	4.4%	0.0%	?	6.1%	-9.0%	-89.8%
CCN(CC)S(=O)(=O)c1ccc(NC(=O)CN(c2ccccc2)S(=O)(=O)N(C)C)cc1	.	0.0%	.	-1.1%	1.4%	.
SMILES	Sfp PPTase inh	Epigenetic derep	RORgamma inh	PINK1 expr mod	ClpP mod	Gal4-VP16 FLuc
CNC(=O)CCc1nc(-c2ccc(C(C)(C)C)cc2)no1	-1.1%	0.9%	0.316µM*	0.1%	?	7.08µM*
COC(=O)c1c(NC(=O)C2COc3ccccc3O2)sc2c1CCN(C(C)=O)C2 (stereo not drawn)	-28.0%	-3.0%	-2.4%	8.7%	-7.0%	-3.4%
Cc1cccc(NCc2ccccc2O)c1C	4.5%	0.0%	17.3%	6.8%	-0.7%	-9.7%
CC(=O)c1c(N2CCCCC2)nc(=S)n(Cc2ccccc2)c1C	11.6%	0.0%	11.2µM*	1.2%	0.6%	-24.9%
CCOC(=O)COc1c(OC)cc(Cl)cc1C1Nc2ccccc2C(=O)N1c1cccc(C)c1 (stereo not drawn)	-0.4%	0.0%	25.6%	?	28.2µM*	-12.5%
O=C(O)c1ccccc1-c1ccccc1C(=O)Nc1ccc(F)cc1	11.8%	.	10.9%	0.8%	-0.6%	4.3%
COc1cc(Br)ccc1C1C(C(=O)Nc2ccc(C)cc2C)=C(C)Nc2nnnn21 (stereo not drawn)	.	-1.8%	.	7.8%	-2.1%	.
CCn1c(C)c(C(C)=O)c(N2CCCC2)nc1=S	-15.9%	-5.1%	7.94µM*	-1.7%	-1.7%	0.8%
CCOC(=O)c1c(C)[nH]c(C2=NNC(=Nc3ccccc3OC)SC2)c1C	79.4µM*	-1.1%	1.4%	?	0.7%	-12.5%
N#CCC(=O)N/N=C/c1coc2ccccc2c1=O	-6.3%	0.1%	-30.1%	0.2%	-1.0%	1.9%
O=[N+]([O-])c1cccc(-c2nnc3ccc4ccccc4n23)c1	-18.2%	0.0%	-28.3%	1.0%	2.0%	1.7%
CN1C(=S)SC(N2OC3C(=O)N(c4ccccc4)C(=O)C3C2c2ccc(Cl)cc2)C1(C)C (stereo not drawn)	16.2%	0.0%	32.5%	3.5%	28.2µM*	1.1%
Fc1ccc(-n2c(Cc3cccs3)n[nH]c2=S)cc1Cl	6.8%	1.1%	14.1µM*	-0.9%	.	-5.8%
CCOC(=O)c1cnc(-n2nc(C)cc2C)nc1NCc1ccccc1	-12.2%	1.8%	1.41µM*	?	-15.7%	2.51µM*
COc1ccc(S(=O)(=O)NCCc2cn3ccsc3n2)cc1	.	0.0%	.	0.3%	-2.6%	.
CCOC(=O)COc1c(OC)cc(Cl)cc1C1Nc2ccccc2C(=O)N1c1ccc(F)cc1 (stereo not drawn)	2.6%	0.0%	20.4%	7.2%[38.3 µM]	31.6µM*	?
Cc1csc2nc(CCNS(=O)(=O)c3ccc(F)cc3)cn12	.	0.0%	.	0.0%	0.2%	.
Cc1ccc2[nH]c3c(NCc4ccco4)ncnc3c2c1	-10.1%	-0.7%	-27.1%	20.7%	17.8µM*	?
CCC(=O)Nc1cc(C(F)(F)F)ccc1N1CCOCC1	5.8%	0.9%	5.5%	0.3%	1.2%	-1.9%
Cc1ccccc1NC(=O)c1oc2c(c1C)-c1nn(Cc3cccc(Cl)c3)cc1CC2	.	2.8%	.	3.0%	-13.0%	.
CC(C)c1ccc(NC(=S)NCc2cccs2)cc1	16.5%	-1.1%	15.8µM*	0.2%[38.3 µM]	-0.6%	?
Nc1nc(-c2ccc(Cl)cc2)nnc1-c1ccc(Br)cc1	1.2%	?	-6.6%	44.7µM*	.	-4.2%
O=C(NC(=S)NNC(=O)c1cccs1)c1ccco1	79.4µM*	0.8%	2.82µM*	1.1%[38.3 µM]	-1.0%	?
COc1ccc(-c2cc(C(=O)N3CCCC3)c3ccccc3n2)cc1	-2.0%	.	-12.2%	1.0%	3.6%	-5.7%
O=C(NC1CCCCC1)c1ccccc1NC(=S)NC(=O)C1CC1	19.0%	0.1%	-16.5%	4.1%	-4.4%	-0.5%
